Vaccinia mCherry: qHTS for Stage-Specific Inhibitors of Vaccinia Orthopoxvirus: mCherry Reporter Primary qHTS | Vaccinia virus mCherry reporter infection, fluorescence | Potency, µM (series often up to 36.5 µM), without a hit: at the top dose activity change, negative = inhibition, hits mostly inhibitors | 310,000 tested, 0.63% active | AID 720579, 2013; calls by dose curve; tested in A549 cells; also: potency is read from the fitted curve at half-maximal effect; nearly all actives have a fitted effect of over 35% in size
Lassa entry inh: qHTS for Inhibitors of binding or entry into cells for Lassa Virus; Lassa virus pseudotype entry inhibition, cell reporter; Potency, µM (doses to about 37.9 µM), for the others: at the top dose activity change, negative = inhibition, most hits filed as inhibitors; 300,000 tested, 1.2% active; AID 540256, 2011; calls by dose curve; tested in HEK293 cells; also: potency is read from the fitted curve at half-maximal effect; nearly all actives have a fitted effect of over 50% in size
VACV Venus inh: qHTS for Stage-Specific Inhibitors of Vaccinia Orthopoxvirus: Venus Reporter Primary qHTS; Vaccinia virus Venus reporter expression, fluorescence; Potency, µM (titrated, usually from 36.5 µM), for the others: at the top dose activity change, negative = inhibition, actives largely listed as inhibitors; 330,000 tested, 0.46% active; AID 720580, 2013; calls by dose curve; tested in A549 cells; also: potency is read from the fitted curve at half-maximal effect; nearly all actives have a fitted effect of over 30% in size
HCMV antiviral: qHTS Assay for inhibitors of the human cytomegalovirus (HCMV). HFF cells, HCMV-luciferase reporter, 72 h; hits give low values. activity change, negative = inhibition, % at 57.5 µM. 410,000 tested, 4.5% active; in the data active = activity change below about -60%; inconclusive = no clear call, values can overlap the other calls; inactive = above about -39%
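Luciferase read-out from HCMV-luciferase-infected HFFs (MOI 1 PFU/cell) 72 h post infection at 37C; compounds added after 16 h cell attachment; activity normalized between buffer-only basal and Salinomycin (10uM) inhibitor controls.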
HCV inhibitor: qHTS Assay for Inhibitors of Hepatitis C Virus (HCV); Huh7.5.1 HCVcc-Cre infection, luciferase reporter, 44 h; Potency, µM (top dose mostly 41.8 µM), inactives show top-dose activity change, negative = inhibition, usual class: inhibitors; 340,000 tested, 3.4% active; AID 651820, 2012; active = well fitted inhibition curve with a large enough effect; inconclusive = small, poorly fitted or top-dose-only effect, or another doubt; inactive = no such curve, though single readings can be large or run the other way; also: potency is read from the fitted curve at half-maximal effect
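Infectious HCVcc-Cre (~0.5 moi) was added to cells just after compound, with cells seeded 4 h earlier at 1,000 per well. Luciferase activity after 44 h culture reported infection; substrate was incubated 15 min at room temperature before reading.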
Marburg entry inh: qHTS for inhibitors of binding or entry into cells for Marburg Virus. Potency, µM (highest dose often 37.8 µM), inactives show top-dose activity change, negative = inhibition, actives largely listed as inhibitors. Marburg virus pseudotyped entry inhibition, cell reporter. 300,000 tested, 1.8% active. AID 540276, 2011; calls by dose curve; tested in HEK293 cells; also: potency is read from the fitted curve at half-maximal effect
Starred values were filed as active, the others as inactive; i = inactive; ? = inconclusive; . = no result given; [ ] = another dose, or the depositor's remark. The list is not random: actives were taken first. Their share in the collection is about 7.8%. % is scaled to controls: 0 for no effect and ±100 for the full control effect.

SMILES | Vaccinia mCherry | Lassa entry inh | VACV Venus inh | HCMV antiviral | HCV inhibitor | Marburg entry inh
CN1CCN(CCOc2ccc(-c3ccccc3)cc2)CC1 | . | . | . | 14.4 | ? | .
CCOC(=O)c1c(NC(=O)c2ccco2)n(C2CCCCC2)c2nc3ccccc3nc12 | -6.8% | ? | 5.4% | -23.0 | ? | -1.6%
CCCCn1c(NS(=O)(=O)c2ccc(C)cc2)c(S(=O)(=O)c2ccccc2)c2nc3ccccc3nc21 | i | 5.2% | 0.7% | -29.1 | ? | -2.0%
Clc1cccc(Cl)c1Cn1cnc2c(N3CCCCCC3)ncnc21 | i | 7.3µM* | -12.7% | -81.1* | ? | 4.61µM*
CC1(C)N=C(N)N=C(N)N1c1ccc(OCC(=O)Nc2ccccc2)c(Cl)c1 | 3.98µM* | . | ? | -95.0* | . | .
CC(Oc1ccccc1)C(=O)Nc1nc2ccc(S(N)(=O)=O)cc2s1 (centres undefined) | -6.5% | 1.0%[46.1 µM] | -12.9% | 18.9 | . | .
OCC1(Cc2ccccc2)CCN(Cc2cnc(-c3ccc(Cl)cc3)nc2)CC1 | -22.2% | ? | -10.5% | -66.7* | 10µM* | ?
Cc1ccc(Cl)cc1NC(=O)C1CCN(c2nc3ccccc3n3cccc23)CC1 | -8.7% | -3.2%[46.1 µM] | -15.6% | 31.1 | . | .
O=[N+]([O-])c1ccc(O)c(-c2ccnc3cc(-c4ccccc4)nn23)c1 | ? | ? | ? | -77.8* | . | -15.3%[46.1 µM]
COc1cccc(C(C)(O)c2nc(-c3cccs3)cs2)c1 (centres undefined) | -11.2% | . | 6.3% | -79.2* | . | .
CCOC(=O)C1CCN(C(=O)c2cc3ccc4cccnc4c3[nH]2)CC1 | i | ? | -11.2% | -12.0 | . | .
Cc1ccc2c(c1)N(C(=O)CCC(=O)Nc1ccccc1Br)CC(C)O2 (centres undefined) | 18.3% | . | 1.0% | ? | -19.7% | .
CCCCn1c(NC(=O)c2ccc(Br)o2)c(C(=O)OCC)c2nc3ccccc3nc21 | -27.6% | -0.6% | 1.6% | -71.1* | ? | -7.1%[46.1 µM]
O=C(Nc1cccc(C2=NCCN2)c1)Nc1cccc(C2=NCCN2)c1 | -22.0% | . | ? | -80.6* | -60.2% | .
COc1ccc(S(=O)(=O)/N=C2/C=CC(=O)C(C)=C2C)cc1 | . | -9.0% | . | . | 12.6µM* | ?
CC1CCN(CCOCCOc2ccc(Cl)cc2Br)CC1 | -21.5% | ? | -22.3% | 9.5 | 22.4µM* | ?
CC(=O)/C(N=Nc1ccc2c(c1)OCCO2)=C(\C)O | . | ? | . | -70.7* | -24.0% | ?
Cc1ccc(NC(=O)c2ccc3snnc3c2)cc1Cl | -0.8% | 4.3%[46.1 µM] | -3.0% | 1.9 | . | ?
Cc1cc(Cl)c(OCCOCCN2CCC(C)CC2)c(Br)c1 | -24.9% | ? | -14.4% | ? | ? | 6.51µM*
O=C(NNc1c2ccccc2nc2ccccc12)c1ccccc1O | ? | ? | -28.7% | -21.7 | 8.91µM* | ?
O=C(Nc1nc2ccccc2[nH]1)c1ccccc1OC(F)F | -2.1% | ? | -6.7% | 79.7 | -13.2% | ?
CCCCCCOc1ccc(CN2CCN(C)CC2)cc1 | . | ? | . | -37.3 | 1.78µM* | ?
COc1cccc(/C=N/N2C(=O)CSC2=S)c1O | 35.0% | 8.0% | 62.7% | 104.7 | 9.0% | ?
N#CCSc1nc(Nc2ccc3c(c2)OCO3)c2ccccc2n1 | . | -17.3% | . | -63.0* | 8.91µM* | ?
Cc1ccc(-c2c(C)n3c4c(=O)n(C)c(=O)n(C)c4nc3n2-c2cccc(O)c2)cc1 | -28.0% | ? | -23.5% | -18.2 | . | 9.7%[46.1 µM]
SMILES | Vaccinia mCherry | Lassa entry inh | VACV Venus inh | HCMV antiviral | HCV inhibitor | Marburg entry inh
CCCCOc1ccc(C(=O)N2CCC(C)CC2)cc1 | . | ? | -13.1% | -27.6 | 6.9% | 29.5%
O=C(NNc1nc(=O)c2cccnc2s1)c1ccccc1O | -7.2% | ? | -2.3% | 14.5 | 3.16µM* | 11.1%[46.1 µM]
CCCC(=O)N(Cc1cc(=O)[nH]c2ccccc12)c1ccccc1C | -8.4% | ? | -7.6% | -72.8* | -4.1% | ?
CC1(C)N=C(N)N=C(N)N1c1ccc(OCC(=O)N2CCOCC2)c(Cl)c1 | ? | . | ? | -100.5* | . | .
CC1=CC=CN2C[C@H](O)CN=C12 | . | . | . | . | . | 12.2%
CCCCn1c(NS(=O)(=O)c2ccccc2)c(C(=O)OCC)c2nc3ccccc3nc21 | -12.4% | ? | -9.6% | ? | ? | 4.61µM*
CCCC(=O)N(Cc1cc(=O)[nH]c2ccccc12)c1cccc(C)c1 | i | -5.2% | -11.4% | -5.8 | 7.4% | 25.5%
O=C1N=C2C=CC=CC2c2ccccc21 (centres undefined) | . | . | . | . | . | 16.6%
COc1cccc(N2CCN(C(=O)C3CCN(S(=O)(=O)c4cccc5nonc45)CC3)CC2)c1 | 0.9% | -13.7%[46.1 µM] | -6.1% | -14.8 | . | .
CN(C)c1c(Br)cc(C=O)cc1Br | 44.0% | . | 3.9% | . | . | .
O=C(N/N=C/c1ccc([N+](=O)[O-])o1)C(O)c1ccccc1 (centres undefined) | . | . | . | -60.4* | ? | .
CCOC(=O)N1CCN(C(=O)c2ccc3c(=O)n(Cc4ccc(Cl)cc4)c(=S)[nH]c3c2)CC1 | ? | -6.9% | -30.6% | -36.4 | -1.2% | ?

Assay outcomes deposited in PubChem BioAssay by National Center for Advancing Translational Sciences (NCATS).
